PubChem BioAssay AID1347434 (National Center for Advancing Translational Sciences (NCATS), 2020)
“And” between values parts separate entries of the source, which are not always exact repeats. Equal values may be shown once. About 30 (2%) of roughly 1,200 compounds were called active. Not shown: some 23% with an inconclusive outcome. The sample holds actives, similar compounds and a random draw of the others, so the mix is not that of the screen. Calls follow the shape of the dose curve; as a rule, active = well fitted inhibition curve with a large enough effect; inconclusive = small, poorly fitted or top-dose-only effect; inactive = flat fitted curve, though single readings scatter.
% is scaled to controls: 0 for no effect and ±100 for the full control effect; potency is read from the fitted curve at half-maximal effect.

What follows are compounds tested against Single-stranded DNA cytosine deaminase (Homo sapiens) (UniProt Q9GZX7) (assay: Confirmatory qHTS assay for inhibitors of Activation Induced Cytidine Deaminase (AID): AID signals). Conditions: recombinant AID, FRET deamination/UDG coupled fluorescence, 4 h; series mostly up to 115 µM; activity, negative = inhibition: at the top concentration.
Single-stranded DNA cytosine deaminase (Homo sapiens), sequence (Q9GZX7 whole entry, looked up): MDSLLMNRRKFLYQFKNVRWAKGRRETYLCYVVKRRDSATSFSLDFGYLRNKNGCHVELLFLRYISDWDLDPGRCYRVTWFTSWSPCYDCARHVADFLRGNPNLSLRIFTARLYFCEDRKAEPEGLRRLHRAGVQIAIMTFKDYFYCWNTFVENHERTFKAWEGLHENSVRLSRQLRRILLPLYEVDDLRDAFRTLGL
Excerpt: Assay Provider (PI) Patricia Gearhart Ph.D. National Institute on Aging National Institute of Health (NIH), Bethesda, MD Assay Provider (PI) Rahul Kohli Ph.D. Perelman School of Medicine University of Pennsylvania, Philadelphia, PA Activation-Induced Deaminase (AID) is a cytosine deaminase which converts cytosine into uracil within stretches of ssDNA. The presence of uracil in DNA initiates a cascade of mutagenic DNA repair to introduce point mutations and DNA double strand breaks. Specific targeting of AID to the immunoglobulin heavy chain loci (Igh) promotes mutagenesis in the antibody variable region for somatic hypermutation (SHM) or switch regions leading to class switch recombination (CSR). However, AID also plays a role in accumulating unnecessary mutations across the genome. Mis-targeting of AID results in the initiation of tumor development and leads to greater drug resistance among cancer cells when continually expressed. To identify an AID inhibitor, a small molecule library will be screened in collaboration with NCATS core facility at NIH. To confirm biological function, inhibitors will be examined in an in vitro murine B-cell activation assay and subsequent secondary validation screens. Top molecules will be further screened to identify inhibitory efficacy against a wild type primary splenocytes assay. Using these approaches, we hope to identify a small molecule with great efficacy and low toxicity for use as a molecular probe to further characterize AID's intricacies, or even as a therapeutic. A FRET based analysis of cytosine deamination, was developed to identify potential inhibitors of AID catalytic activity. This screen has two signal output, Read 1 evaluates the AID inhibition response. The second readout (Read 2) evaluates UDG response and is uses as a counterscreen to exclude false positive inhibitors. Inhibition in AID and inactivity in the UDG signal is the desired outcome for this assay.
PROTOCOL TABLE SEQUENCE No. (e.g., 1, 2, 3, etc.); […] (e.g., Cells, Incubation, Reagent, etc.); VALUE; DESCRIPTION 1a; Reagent; 3 uL; [4/3x] 1 uM AID/2.67 U/mL UDG 1b; Reagent; 3 uL; 2 U/mL UDG 1c; Reagent; 3 uL; 1 uM AID 2a; Compound; 46 nL; Follow-up plates (0.64 uM - 10 mM) 2b; Control; 46 nL; ATA (16.4 nM - 10 mM) 3; Time; 10 min; incubation at room temperature 4; Reagents; 1 uL; [4x] 250 nM DJC20 / 250 nM DJC23 [Substrate] 5; Time; 4 hr; incubation at room temperature 6; Reagent; 4 uL; [2x] 250 mM NaOH 7; Time; 15 sec; centrifuge at 1000 rpm 8; Time; 30 min; incubation at room temperature 9a; Detection; fluorescence (Read 1: AID); EnVision (PerkinElmer) plate reader, 540 excitation and 590 emission filters 9b; Detection; fluorescence (Read 2: UDG); EnVision (PerkinElmer) plate reader, 560 excitation and 665 emission filters NOTES (numbers refer to sequence above) 1a; Reagents were dispensed in a medium-binding black solid-bottom Greiner plates (789176F) using a BioRptr liquid dispenser. Dispense 3 uL of [4/3x] 1 uM AID (provided by Kohli lab) and [4/3x] 2 U/mL UDG (NEB M0280L) into columns 1, 2, 5 to 48. 1b; Dispense 3 uL of [4/3x] 2 U/mL UDG into column 3. 1c; Dispense 3 uL of [4/3x] 1 uM AID into column 4. 2a; Compound ([…] [uM]: 0.64; 3.2; 16; 80; 400; 2,000; 10,000; 20,000) double pin-transferred (Dip Factor = 2) using the Kalypsys (Wako USA) pintool equipped with a 1536 pinhead for a final concentration range of 7.32 nM - 114 uM. 2b; 10 mM Aurintricarboxylic Acid (Sigma A1895) (ATA, 8-point, n = 2, 1:2.5 dilution in column 2) double pin-transferred (Dip Factor = 2) using the Kalypsys (Wako USA) pintool equipped with a 1536 pinhead for a [final] range of 186 nM - 114 uM. 3; Room temperature incubation. 4; Dispense 1 uL of substrate mixture from the Kohli lab [4x] […] DJC20 and [4x] 250 nM DJC23 into columns 1 to 48 . 5; Room temperature incubation. 6; Dispense 4 uL of […] [2x] 250 mM NaOH into columns 1 to 48. 7; Centrifugation step to remove bubbles. […]
In the case of `CN(C)CCNc1ncnc2c1cnn2-c1cccc(Cl)c1`, the “activity, negative = inhibition” value is reported as -20.9% (inactive). In the case of `CC(C)(C)c1ccc(C(=O)N2CCCC(c3nc4c(nnn4Cc4cccc(F)c4)c(=O)[nH]3)C2)cc1` (configuration not stated), the “activity, negative = inhibition” value is reported as -4.66% (inactive). For `Cc1nc2c(-c3ccccc3)c(C)nn2c(C)c1CCC(=O)N1CCN(c2ccccc2)CC1`, the “activity, negative = inhibition” value was -7.22% (inactive). In the case of `O=C(NCCn1cc(SCc2cccc(F)c2)c2ccccc21)c1cccc(C(F)(F)F)c1`, the “activity, negative = inhibition” value is reported as 2.49% (inactive). `COc1ccccc1CNC(=O)c1cnn2c(C)c(Cc3ccc(F)cc3)c(C)nc12` was tested, and the “activity, negative = inhibition” value was -10.8% (inactive). With `O=C(NCCc1nc2ccccc2n1Cc1ccc(Cl)cc1Cl)c1ccco1` the “activity, negative = inhibition” value was -6.08% (inactive). In the case of `COc1ccc(NC(=O)CSc2nc3nc(C)c(Cc4ccccc4)c(C)n3n2)cc1OC`, the “activity, negative = inhibition” value is reported as -21.6% (inactive). `CCN(CC)CCNC(=O)c1ccc2c(=O)n3nc(Nc4ccccc4)sc3nc2c1` was tested, and the “activity, negative = inhibition” value was -15.6% (inactive). For `CCc1ccc(CN(Cc2ccco2)C(=O)c2ccc(C)cc2)cc1`, the “activity, negative = inhibition” value was 1.83% (inactive). For `COc1ccccc1C(=O)NCCn1cc(SCc2ccccc2Cl)c2ccccc21`, the “activity, negative = inhibition” value was -0.695% (inactive). With `Cc1ccc(Nc2c3c(nc4nc(-c5cccs5)nn24)CCCC3)cc1F` the “activity, negative = inhibition” value was -24.6% (inactive). For `Cc1ccc(-n2cnc3cc(C(=O)NCCC4=CCCCC4)ccc32)c(C)c1`, the “activity, negative = inhibition” value was -13.5% (inactive). For `Cc1ccc(NC(=O)CSc2ncc(S(=O)(=O)c3ccc(C(C)C)cc3)c(=O)[nH]2)cc1C`, the Potency was 31.6 µM (active). With `Cc1ccc(C)c(N2CCN(C(=O)c3ccc(CS(=O)(=O)c4ccc(Br)cc4)o3)CC2)c1` the “activity, negative = inhibition” value was -8.36% (inactive). In the case of `CC1(C)CCC2=C(O1)c1ccccc1C(=O)C2=O`, the Potency is reported as 7.08 µM (active). With `Cc1ccc(Cl)cc1N1CCN(C(=O)c2ccc(C)c(-n3c(C)nc4cccnc43)c2)CC1` the “activity, negative = inhibition” value was -6.99% (inactive). In the case of `CCOC(=O)C1=C(CN(CC)Cc2ccccc2)NC(=O)NC1c1ccc(Cl)cc1` (configuration not stated), the “activity, negative = inhibition” value is reported as -14% (inactive). In the case of `Cc1c(C)n(C)c2ccc(C(=O)N3CCN(c4ccccc4)CC3)cc12`, the “activity, negative = inhibition” value is reported as 0.494% (inactive). In the case of `COC(=O)c1ccc(OCC2c3cc(OC)c(OC)cc3CCN2C(=O)c2cccc(C)c2)cc1` (configuration not stated), the “activity, negative = inhibition” value is reported as -7.23% (inactive). For `CC(=O)c1ccc(NC(=O)C2CCN(c3nnc(C)c4c(C)n(-c5ccccc5)nc34)CC2)cc1`, the “activity, negative = inhibition” value was -29.1% (inactive). With `Cc1ccc(C)c(N2CCN(C(=O)c3cc(S(=O)(=O)N4CCC(C)CC4)cn3C)CC2)c1` the “activity, negative = inhibition” value was -14.5% (inactive). `Cc1cccc(C)c1NC(=O)CS(=O)(=O)c1nc(-c2ccc(Cl)cc2)cn1-c1ccccc1` was tested, and the “activity, negative = inhibition” value was -7.27% (inactive). With `Cc1ccc(-c2ccc(=O)n(CC(=O)Nc3ccc(C)cc3Cl)n2)cc1` the “activity, negative = inhibition” value was -24.2% (inactive). With `Cc1ccc(Cc2c(C)nc3nc(SCC(=O)NC(C)c4ccccc4)nn3c2C)cc1` (configuration not stated) the “activity, negative = inhibition” value was -6.04% (inactive). With `Cc1ccc(-c2nc(C(=O)N3CCN(c4ccccc4)CC3)c3n2CCCCC3)cc1` the “activity, negative = inhibition” value was -10.4% (inactive). In the case of `CCOc1ccc(-c2noc(CSc3nnc(Cc4ccccc4)n3-c3ccc(F)cc3)n2)cc1`, the “activity, negative = inhibition” value is reported as -19.5% (inactive). With `CCN1C(=O)c2ccccc2S(=O)c2ccc(C(=O)N3CCN(c4cccc(C)c4)C(C)C3)cc21` (configuration not stated) the “activity, negative = inhibition” value was -22.1% (inactive). `Cc1ccc(CN(Cc2ccco2)C(=O)c2ccccc2Br)o1` was tested, and the “activity, negative = inhibition” value was -10.6% (inactive). For `Cc1cc(-c2ccc(C)c(S(=O)(=O)N3CCCC(C)C3)c2)on1` (configuration not stated), the “activity, negative = inhibition” value was -12.9% (inactive). For `CCc1ccc(CNC(=O)c2ccc(CSc3nc4ccncc4n3Cc3ccccc3)cc2)cc1`, the “activity, negative = inhibition” value was 4.54% (inactive). In the case of `COC(=O)c1cc(Cl)ccc1NC(=O)CSc1ncc(S(=O)(=O)c2ccc(Br)cc2)c(=O)[nH]1`, the “activity, negative = inhibition” value is reported as -7.72% (inactive). `Cc1cc2c(cc3c(SCc4ccc(Cl)cc4)nnc(C)n32)o1` was tested, and the “activity, negative = inhibition” value was -7.73% (inactive). With `Cc1cc2c(cc3c(SCc4cccc(Cl)c4)nnc(C)n32)o1` the “activity, negative = inhibition” value was 0.875% (inactive). With `Cc1ccc2c(c1)c(=O)c(C(=O)c1ccccc1)cn2Cc1ccccc1F` the “activity, negative = inhibition” value was -20.4% (inactive). In the case of `CCOC(=O)c1c(C)n(-c2ccccc2)c2ccc(OC(=O)c3ccccc3NC(=O)C(C)(C)C)cc12`, the “activity, negative = inhibition” value is reported as 11.3% (inactive). `CCn1cc2nc(SCC(=O)Nc3ccccc3C(F)(F)F)n(Cc3ccc(C)cc3)c(=O)c2n1` was tested, and the “activity, negative = inhibition” value was -22.9% (inactive). With `CCc1cccc(-n2c(C)nc3c(cnn3-c3ccc(C)c(C)c3)c2=O)c1` the “activity, negative = inhibition” value was -7.64% (inactive). With `COc1ccc(-n2cc(-c3ccccc3)c3c(NC4CCCC4)ncnc32)cc1` the “activity, negative = inhibition” value was -13.8% (inactive). `CC(C)(C)c1ccc(S(=O)(=O)c2cnc(SCC(=O)Nc3ccc(F)c(Cl)c3)[nH]c2=O)cc1` was tested, and the Potency was 35.5 µM (active). For `CCCOc1ccc(-c2nn(-c3ccccc3)cc2C2NC(=O)NC(C)=C2C(=O)OC(C)C)cc1` (configuration not stated), the “activity, negative = inhibition” value was -11.1% (inactive). In the case of `Nc1c(S(=O)(=O)O)cc(Nc2ccc(Nc3nc(Cl)nc(Nc4ccc(S(=O)(=O)O)cc4)n3)c(S(=O)(=O)O)c2)c2c1C(=O)c1ccccc1C2=O`, the Potency is reported as 20 µM (active). For `N#C/C(=C\c1ccc(-c2cc(Cl)ccc2Cl)o1)C(=O)Nc1ccccc1C(=O)O`, the Potency was 28.2 µM (active). With `Cc1ccc(Cl)cc1N1CCN(CCCNC(=O)c2ccc3nc(N4CCCCC4)sc3c2)CC1` the “activity, negative = inhibition” value was -4.77% (inactive). `Cc1nn2c(=O)cc(COC(=O)c3ccc(NC(=O)C4CCCCC4)cc3)nc2s1` was tested, and the “activity, negative = inhibition” value was -2.33% (inactive). For `CCOC(=O)c1ccc(N2C(=O)c3[nH]nc(-c4ccccc4)c3C2c2ccc(CC)cc2)cc1` (configuration not stated), the “activity, negative = inhibition” value was -2.39% (inactive). With `O=C(NCCc1ccc(Cl)cc1)c1ccc2c(c1)N(Cc1ccc(Cl)cc1)C(=O)CS2` the “activity, negative = inhibition” value was -4.7% (inactive). `Cc1ccc(C)c(N2CCN(CCCNC(=O)c3cnn(-c4ccc(F)cc4)c3C3CCN(C(=O)OC(C)(C)C)CC3)CC2)c1` was tested, and the “activity, negative = inhibition” value was -1.81% (inactive). In the case of `CCOC(=O)CSc1nnc2n(-c3ccccc3)c(=O)c3c4c(sc3n12)CC(C(C)(C)C)CC4` (configuration not stated), the “activity, negative = inhibition” value is reported as -11.7% (inactive). For `COc1ccc(C(=O)NCC(c2cccnc2)N2CCc3ccccc32)cc1` (configuration not stated), the “activity, negative = inhibition” value was 1.56% (inactive). In the case of `CCOc1ccc(-c2nn(-c3ccccc3)cc2C2NC(=O)NC(C)=C2C(=O)OC(C)C)cc1C` (configuration not stated), the “activity, negative = inhibition” value is reported as -12.4% (inactive). For `Cc1cc(C)c(NC(=O)CSc2ncc(S(=O)(=O)c3ccc(C(C)(C)C)cc3)c(=O)[nH]2)c(C)c1`, the “activity, negative = inhibition” value was -9.91% (inactive). For `CC(C)(Sc1ccc(CCN(CCCCC2CCCCC2)C(=O)NC2CCCCC2)cc1)C(=O)O`, the Potency was 31.6 µM (active) and 112 µM (active). With `Cc1ccc(C)c(N(C)C(=O)C2CCN(c3ncnc4c3nc3n4CCCCC3)CC2)c1` the “activity, negative = inhibition” value was -0.379% (inactive). In the case of `Cc1cc(Nc2cccc(F)c2)n2nc(-c3ccco3)nc2n1`, the “activity, negative = inhibition” value is reported as 7.61% (inactive). With `O=C(NCCc1ccccc1)c1sc2ncccc2c1-n1cccc1` the “activity, negative = inhibition” value was -19.5% (inactive). For `N#C/C(=C\c1ccc(-c2ccccc2C(=O)O)o1)c1nc2ccccc2[nH]1`, the “activity, negative = inhibition” value was 33.8% (inactive). `CCOC(=O)c1ccc(-n2c(N)c(C(=O)OC)c3nc4ccccc4nc32)cc1` was tested, and the Potency was 25.1 µM (active).
